This is an account of results in the antibiotic and cytotoxicity screens of Wong et al. (2023).

Among all 39,000 compounds or so, about 500 (1.3%) were called active. What follows is part of a selection rich in actives, with near analogues and random picks from the rest.

The assay has as its system S. aureus RN4220. The assay is described as follows: growth inhibition call (relative growth <= 0.2). To be noted: 50 µM.
For `C[C@H](CO)N1C[C@H](C)[C@@H](CN(C)C(=O)Nc2cccc3ccccc23)Oc2ccc(NC(=O)Cn3cnnn3)cc2CC1=O`, the growth inhibition call is “inactive”.
As to `Cc1noc(C)c1NC(=O)Nc1ccc2c(c1)CC(=O)N([C@H](C)CO)C[C@H](C)[C@H](CN(C)Cc1ccc(Cl)c(Cl)c1)O2`, the growth inhibition call is “inactive”.
Then `CCCN(C)C[C@H]1OCCCC[C@@H](C)Oc2ccc(NS(=O)(=O)c3ccc(Cl)cc3)cc2C(=O)N([C@H](C)CO)C[C@@H]1C`, with “inactive”.
Under `CN(C)c1cc[n+](C(=O)N2CCOCC2)cc1` stands “inactive”; under `Cc1sc(Nc2ccccc2)nc1-c1ccc(Cl)cc1`, “inactive”; under `C=CC1=C(C(=O)O)N2C(=O)[C@@H](NC(=O)/C(=N\OCC(=O)O)c3csc(N)n3)[C@H]2SC1`, “active”.
In the case of `C[C@@H]1CN([C@@H](C)CO)C(=O)CCCn2nncc2CO[C@@H]1CN(C)S(=O)(=O)c1ccccc1C#N`, the growth inhibition call is “inactive”.
Then `O=C(C[C@@H]1CC[C@H](NC(=O)CN2CCOCC2)[C@@H](CO)O1)NCCc1ccccc1`, with “inactive”.
Then `COc1ccc(C2=C(N)C(=O)NC2=O)cc1OC`, with “inactive”; and `C[C@@H]1CN([C@H](C)CO)C(=O)Cc2cc(NC(=O)Nc3ccc4c(c3)OCO4)ccc2O[C@H]1CN(C)C(=O)Nc1ccc(C(F)(F)F)cc1`, with “inactive”; and `CS(=O)(=O)CCNCc1ccc(-c2ccc3ncnc(Nc4ccc(OCc5cccc(F)c5)c(Cl)c4)c3c2)o1` [listing 1 of 2 here], with “inactive”.
Then `O=C(N[C@@H](c1cccnc1)c1ccc2c(c1)OCO2)C1CCN(CCOc2ccc(Cl)cc2Cl)CC1`, with “active”; and `CS(=O)(=O)CCNCc1ccc(-c2ccc3ncnc(Nc4ccc(OCc5cccc(F)c5)c(Cl)c4)c3c2)o1` [listing 2 of 2 here], with “inactive”.
Regarding `C[C@H]1CCCCO[C@H](CN(C)CC2CCCCC2)[C@@H](C)CN([C@@H](C)CO)C(=O)c2cc(NC(=O)CCC(F)(F)F)ccc2O1`, the growth inhibition call was “inactive”.
Under `COC1C=COC2(C)Oc3c(C)c(O)c4c(O)c(c(C=NN5CCN(C)CC5)c(O)c4c3C2=O)NC(=O)C(C)=CC=CC(C)C(O)C(C)C(O)C(C)C(OC(C)=O)C1C` (stereo unspecified) stands “inactive”.
Under `COc1ccc(NC(=O)Nc2ccc3c(c2)C(=O)N([C@H](C)CO)C[C@H](C)[C@@H](CN(C)S(=O)(=O)c2ccccc2)OCCCC[C@H](C)O3)cc1` stands “inactive”; under `C[C@H]1CN([C@@H](C)CO)C(=O)Cc2cc(NS(=O)(=O)c3cn(C)cn3)ccc2O[C@H]1CN(C)S(=O)(=O)c1cn(C)cn1`, “inactive”; under `NCc1cn(-c2ccccc2)nc1C12CC3CC(CC(C3)C1)C2`, “active”.
As for `COc1ccc2c3c([nH]c2c1)[C@H](CO)N(C[C@]13CCN(CC1)CC1CCCC1)C(=O)Nc1cccc(c1)F`, the growth inhibition call is “inactive”.
Under `O=C(O)CN(CCc1ccccc1)CC(=O)O` stands “inactive”.
Then `C[C@H](CO)N1C[C@H](C)[C@H](CN(C)C(=O)Nc2ccc(C(F)(F)F)cc2)Oc2c(NC(=O)Nc3ccc4c(c3)OCO4)cccc2C1=O`, with “inactive”.
For the compound `CN1C(=O)c2cc(NC(=O)Nc3ccccc3F)ccc2OC[C@H]2O[C@@H](CC(=O)NCc3ccc(-c4ccccc4)cc3)CC[C@H]21`, the growth inhibition call is “inactive”.
Under `COc1cc(N2CCC(N3CCN(C)CC3)CC2)ccc1Nc1ncc(Cl)c(Nc2ccccc2S(=O)(=O)C(C)C)n1` stands “inactive”; under `C[C@H]1CN([C@@H](C)CO)C(=O)c2cc(NC(=O)CCN3CCOCC3)ccc2O[C@@H]1CN(C)Cc1ccc2c(c1)OCO2`, “inactive”; under `CCOC(=O)c1c(C)cc(O)c(C=O)c1O`, “active”.
On to `C[C@@H]1CN([C@@H](C)CO)C(=O)c2cccc(NC(=O)c3ccc(-c4nccs4)cc3)c2O[C@@H]1CN(C)Cc1ccc(Cl)c(Cl)c1`, for which the growth inhibition call was “inactive”.
Take `CCCCCc1c2c(cc(O)c1C(=O)O)OC(=O)c1c(cc(OC)cc1C(=O)CCCC)O2`: the growth inhibition call was “active”.
As for `C[C@@H]1CCCCO[C@H](CN(C)C(=O)Nc2ccc3c(c2)OCO3)[C@H](C)CN([C@H](C)CO)C(=O)c2cc(NS(=O)(=O)c3ccc(F)cc3)ccc2O1`, the growth inhibition call was “inactive”.
For `O=C(C[C@H]1CC[C@H]2[C@@H](COC[C@H](O)CN2C(=O)Nc2ccc(C(F)(F)F)cc2)O1)NCCc1ccncc1`, the growth inhibition call was “active”.
As to `CC1COC2=C1C(=O)C(=O)c1c2ccc2c1CCCC2(C)C` (stereo unspecified), the growth inhibition call is “active”.
On to `O=C(N[C@H](c1ccc(F)cc1)c1ccc2ccccc2n1)C1CCN(CCOc2ccc(Cl)cc2Cl)CC1`, for which the growth inhibition call was “inactive”.
Under `C[C@H](CO)N1C[C@H](C)[C@H](CN(C)Cc2ccc(C(=O)O)cc2)OCc2ccccc2-c2c(n(C)c3ccccc23)C1=O` stands “active”; under `O=C(C[C@H]1C[C@@H]2c3cc(NC(=O)NC4CCCC4)ccc3O[C@@H]2[C@H](CO)O1)NCCN1CCCCC1`, “inactive”.
Under `Cc1noc(C)c1NC(=O)Nc1ccc2c(c1)C(=O)N([C@H](C)CO)C[C@@H](C)[C@@H](CN(C)S(=O)(=O)c1ccc(Cl)cc1)OCCCC[C@H](C)O2` stands “inactive”; under `Nc1ccc(-n2cc(CCC(=O)NO)nn2)cc1`, “inactive”.
Take `CC(C)NC(=O)N(C)C[C@H]1Oc2ccc(NS(=O)(=O)c3cn(C)cn3)cc2C(=O)N([C@@H](C)CO)C[C@H]1C`: the growth inhibition call is “inactive”.
Consider `COCC#Cc1ccc2c(c1)O[C@@H](CN(C)S(=O)(=O)c1ccc(OC)cc1)[C@@H](C)CN([C@H](C)CO)S2(=O)=O`, for which the growth inhibition call was “inactive”.
Under `C[C@@H]1CN([C@@H](C)CO)C(=O)c2cc(NC(=O)c3ccccc3)ccc2O[C@@H](C)CCCCO[C@@H]1CN(C)Cc1ccc(C(F)(F)F)cc1` stands “inactive”.
As for `COc1ccccc1CNC(=O)C[C@@H]1CC[C@H]2[C@@H](COC[C@H](O)CN2C(=O)Nc2ccc(Cl)cc2)O1`, the growth inhibition call is “inactive”.
As for `C[C@@H]1CN([C@H](C)CO)S(=O)(=O)c2ccc(C#CC3(O)CCCC3)cc2O[C@H]1CN(C)C(=O)Cc1cccnc1`, the growth inhibition call was “inactive”.
Consider `Nc1ncnc2c1ncn2[C@@H]1O[C@H](CO)[C@@H](O)[C@@H]1O`, for which the growth inhibition call was “inactive”.
